Screens: PubChem, several laboratories
A selection: hits, their analogues and other compounds. The true share with any hit is near 1.7%.
RecA intein inh = Mtb RecA intein splicing inhibitors, primary screen, biochemical, fluorescence, HTS; AID 2221, 2009; cell-free RecA intein splicing; inhibition, % (no concentration beside the values); 290,000 compounds, 0.75% hits; in the data active = inhibition above about 30%;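 also: 0% = vehicle wells and 100% = reference inhibitor control wells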
SARS 3CLpro inh = SARS-CoV 3CLpro protease inhibitors, primary screen, biochemical, quenched FRET; Replicase polyprotein 1ab (Severe acute respiratory syndrome coronavirus), P0C6X7; recombinant SARS-CoV 3CLpro, quenched FRET peptide cleavage; inhibition, % at 6 µM; 290,000 compounds, 0.14% hits; in the data active = inhibition above about 12%
CCHF vOTU inh = CCHFV vOTU protease inhibitors, primary screen, biochemical, Pep-AMC substrate, fluorescence | inhibition, % at 11.5 µM | Crimean-Congo hemorrhagic fever virus L polyprotein viral ovarian tumor (vOTU) protease … | 370,000 compounds, 0.55% hits; in the data active = inhibition above about 30%; also: 0% = vehicle wells with enzyme and 100% = no enzyme wells
SSB-PriA inh = inhibitors of Klebsiella pneumoniae PriA binding to SSB C-terminal tail, primary screen, biochemical, AlphaScreen; AlphaScreen SSBct-PriA binding, biotinylated peptide; inhibition, % at 33 µM; 430,000 compounds, 0.6% hits; AID 1272365, 2023; in the data active = inhibition mostly above about 37%, no sharp cut-off; inactive = mostly below about 20%;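 also: plate controls were negative control peptide for no effect and reference peptide for full effect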
VHR inh abs = VHR1 phosphatase inhibitors, primary screen, biochemical, absorbance, uHTS; AID 1654, 2009; recombinant VHR phosphatase, pNPP absorbance; inhibition, % at 13.3 µM; 290,000 compounds, 0.52% hits; in the data active = inhibition above about 50%
Target sequence (P51452 whole entry, looked up): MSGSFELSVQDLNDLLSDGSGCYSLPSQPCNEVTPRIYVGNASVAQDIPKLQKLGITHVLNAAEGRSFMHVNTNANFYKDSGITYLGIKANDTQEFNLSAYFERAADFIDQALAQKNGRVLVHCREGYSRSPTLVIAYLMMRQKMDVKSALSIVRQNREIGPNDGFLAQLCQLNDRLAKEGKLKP
GFP chromophore = counter-screen: blocks GFP chromophore formation, dose response, counter-screen, biochemical, fluorescence, homogeneous; 2,100 compounds, 83% hits; EC50, µM; shares compounds with RecA intein inh; cell-free GFP chromophore formation; AID 434968, 2010; call rule not given here
* marks the source's active call; other numbers are inactive results; x = not tested or not shown.

SMILES	RecA intein inh	SARS 3CLpro inh	CCHF vOTU inh	SSB-PriA inh	VHR inh abs	GFP chromophore
COc1cc(/C=N/NC(=S)Nc2cccc(Cl)c2C)ccc1OCC(=O)N1CC(C)OC(C)C1 (stereo not drawn)	55*	8	14	x	-12	37*
CCC(CO)NC(=O)C(=O)Nc1ccc([N+](=O)[O-])cc1 (stereo not drawn)	x	x	x	1	x	x
O=C(NCCOc1cccc(C(F)(F)F)c1)c1ccc(NC2=NC3CS(=O)(=O)CC3S2)cc1 (stereo not drawn)	x	x	x	-17	x	x
COc1cccc(-c2[nH]nc3c2C(c2ccoc2)C(C#N)=C(N)O3)c1 (stereo not drawn)	82*	1	13	1	20	9.8*
CCOc1ccc(NS(=O)(=O)c2cccc(C)c2)cc1	x	x	x	-13	x	x
COc1ccc(N(C(=O)CCl)C(C(=O)NCCc2ccccc2)c2cccs2)cc1 (stereo not drawn)	76*	12	2	0	1	1.7*
N#CC1=C(N)Oc2n[nH]c(-c3ccccc3)c2C1c1ccsc1 (stereo not drawn)	86*	-1	8	-4	-9	31*
O=C(Nc1ccc(OCC(F)(F)C(F)F)c(C(F)(F)F)c1)c1ccccc1	0	12	18	-12	x	x
CCCCCCCCCCOC(=O)Cn1c(COc2ccc(OC)cc2)[n+](C)c2ccccc21	42*	2	x	-6	10	11*
N=c1c2c(ncn1Cc1ccco1)Oc1ccc3ccccc3c1C2c1ccccc1 (stereo not drawn)	30*	-7	3	35	3	33*
COc1cccc2cc(C(=O)Nc3ccsc3-c3nc(C4CC4)no3)oc12	x	x	x	0	x	x
Cc1[nH]nc2c1C(c1ccsc1)C(C#N)=C(N)O2 (stereo not drawn)	83*	2	-8	-25	6	39*
CC1=NN(c2ccccc2)C(=O)/C1=C\c1ccc(NC(=O)c2ccc(S(=O)(=O)N(C)C)cc2)cc1	x	x	x	2	x	x
Fc1ccc(C2c3nc[nH]c3CCN2C(=S)Nc2ccccc2Cl)cc1 (stereo not drawn)	x	x	x	9	x	x
Oc1cc(O)c2c(c1)O[C@H](c1ccc(O)c(O)c1)[C@H](O)C2	36*	3	-7	-5	37	>38
Oc1[nH]c2ccc(Br)cc2c1N=NC(=S)N1CCOCC1	47*	-2	3	-1	-11	>38
COC(=O)c1ccccc1NC(=O)C(C)n1nc(C)c2c(C)n(-c3ccccc3)nc2c1=O (stereo not drawn)	97*	0	4	-1	10	>38
O=C1NC(=O)C(=Cc2cc3c(cc2[N+](=O)[O-])OCO3)C(=O)N1	39*	2	-6	-1	14	>38
Cn1c(=O)c2c(SCc3c(F)cccc3Cl)nc(C3CCCC3)nc2n(C)c1=O	x	x	x	-16	x	x
O=C(N(c1ccccc1)c1ccccc1)N(c1ccccc1)c1ccccc1	0	10	8	3	27	x
C=CCN1C(=O)C(O)(CC(=O)c2ccccc2)c2ccccc21 (stereo not drawn)	-1	1	4	1	25	x
COC(=O)c1ccccc1NC(=O)CSc1nccnc1N1CCN(c2ccccc2OC)CC1	x	x	x	-6	x	x
CC(C)(C)c1ccc(C2C(C#N)=C(N)Oc3n[nH]c(-c4cccnc4)c32)cc1 (stereo not drawn)	6	-6	-1	-4	7	x
O=C(c1ccncc1)N(c1ccc2oc3c(c2c1)CCCC3)S(=O)(=O)c1ccc(F)cc1	51*	0	11	0	2	4.1*
CCOC(=O)/C=c1\s/c(=C(\C#N)C(N)=O)n(-c2ccccc2)c1=O	49*	-2	11	x	-4	24*
SMILES	RecA intein inh	SARS 3CLpro inh	CCHF vOTU inh	SSB-PriA inh	VHR inh abs	GFP chromophore
N#Cc1ccsc1NC(=O)c1ccc(-c2ccccc2)cc1	x	x	x	-15	x	x
COc1ccc(N2CCN(c3oc(-c4ccccc4OC)nc3C#N)CC2)cc1	x	5	x	27	27	x
O=C(NCC[C@H](O)c1ccc2c(c1)OCO2)c1cc(-c2ccccc2)on1	x	x	x	-6	x	x
COc1cccc(OC(=O)CSc2nnc(-c3ccccc3Br)o2)c1	74*	-3	-11	-11	14	26*
Cc1c(C)n(O)c2ccc3nonc3c12	56*	-2	-6	-15	-8	24*
CC(=O)N1C(=O)C2(C(C#N)=C(N)Oc3c2c(C)nn3-c2ccccc2)c2ccccc21 (stereo not drawn)	55*	1	-10	-27	-1	5.8*
c1ccc(CNCCc2c[nH]c3ccccc23)cc1	0	-2	-2	0	6	x
O=C(CSc1nccn1Cc1ccc(F)cc1)NCCc1ccccc1	x	x	x	-6	x	x
Cc1cc(C)n(CC(C)C(=O)Nc2cc(Cl)ccc2C)n1 (stereo not drawn)	x	x	x	-2	x	x
Clc1ncnc2scc(C3COc4ccccc4O3)c12 (stereo not drawn)	67*	3	-1	-3	0	20*
O=C(Nc1ccccc1Cc1nc(-c2ccco2)no1)c1cnn(-c2ccccc2)n1	x	x	x	-16	x	x
O=C(NCCN1CCN(c2ccccc2F)CC1)C(=O)Nc1ccc2c(c1)OCCO2	x	x	x	-12	x	x
Cc1nn(C)c(C)c1C(=O)NCC1(O)Cc2ccccc2C1	x	x	x	-2	x	x
CCC(=O)OCCNc1cc(SCCC(=O)OC)c2nonc2c1[N+](=O)[O-]	45*	-2	6	5	13	26*
O=C(Cc1ccccc1F)Nc1nc2ccccc2[nH]1	38*	4	-11	-5	22	>38
N#CC1=C(N)Oc2n[nH]c(-c3ccncc3)c2C1c1ccsc1 (stereo not drawn)	54*	-12	-10	-16	2	38*
CN(CCCC1CCCC1)C(=O)c1cc(COc2c(F)cccc2F)on1	13	6	3	-24	2	x
Cc1cc(-c2nnc(NC(=O)COc3ccc(Cl)cc3)o2)n(C)n1	x	x	x	2	x	x
O=C(NC1CCC(Oc2cnccn2)CC1)c1c[nH]c2ccccc12 (stereo not drawn)	x	x	x	-4	x	x
CCOC(=O)CC(=O)CSc1nc(N)c2c(C)c(C)sc2n1	x	x	x	-20	x	x
CCCCCCCCCCOC(=O)Cn1c(COc2cccc(C)c2)[n+](C)c2ccccc21	55*	-2	18	1	0	9.4*
c1ccc(Cc2cc[n+](Cc3ccccn3)cc2)cc1	-1	2	-10	-4	12	x
